Shown are actives, neighbours in structure and some others; about 9.2% of the full set was active somewhere.
ELG1 repair inh – ELG1-dependent DNA repair inhibition; HEK293T ELG1-luciferase reporter, luminescence, 16 h; DNA damage induced by 5-fluorouridine; Potency, µM (highest dose often 46.1 µM), without a hit: at the top dose activity change, negative = inhibition, usual class: inhibitors; actives 2.3% (n = 330,000); AID 504467; note: % is set by controls: 0 for no effect and ±100 for the full control effect; nearly all actives have a fitted effect of over 55% in size
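In this reporter screen, reduction of luminescence relative to DMSO vehicle indicated activity. Compounds and 5-fluorouridine were added together to 2,000 cells per well, incubated for 16 hr at 37 °C, then developed with ONE-Glo.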
SMN2 splice enh – enhancers of SMN2 splice variant expression | actives 2.8% (n = 210,000) | HEK293 SMN2-luciferase splicing reporter, luminescence, 30-36 h | AID 1458 | Potency, µM (series often up to 46.1 µM), without a hit: at the highest dose activity change, positive = activation, hits mostly activators; note: % of control where 0% means no effect; nearly all actives have a fitted effect of over 55% in size
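qHTS luciferase splicing reporter: luminescence rises when SMN2 exon 7 is included in transfected HEK293 cells. Compound exposure lasted 30-36 h at 37C, with 4.5 mM final sodium butyrate as control, followed by a ONE-Glo read.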
NPC1 prom act – activators of NPC1 promoter. actives 2.4% (n = 320,000). AID 485313. Huh7 NPC1 promoter luciferase reporter, 24 h. Potency, µM (titrated, usually from 9.22 µM), for the others: at the top dose activation, usual class: activators; note: % of control where 0% means no effect; nearly all actives have a fitted effect of over 60% in size
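In 1536-well qHTS, Huh7 cells harboring an NPC1 promoter–luciferase construct received compound for 24 h; activation was quantified by luminescence following luciferase reagent addition.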
FLuc modulator – inhibits or activates purified firefly luciferase, miR-21 counter-screen; P08659; purified FLuc, Km substrates, luminescence inhibition; Potency, µM (top dose mostly 57.5 µM), for the others: at the top dose activity change, negative = inhibition, actives largely listed as inhibitors; actives 6.9% (n = 360,000);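 note: plate controls were vehicle for no effect and reference inhibitor for full effect; nearly all actives have a fitted effect of over 55% in size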
Target sequence (P08659 whole entry, looked up): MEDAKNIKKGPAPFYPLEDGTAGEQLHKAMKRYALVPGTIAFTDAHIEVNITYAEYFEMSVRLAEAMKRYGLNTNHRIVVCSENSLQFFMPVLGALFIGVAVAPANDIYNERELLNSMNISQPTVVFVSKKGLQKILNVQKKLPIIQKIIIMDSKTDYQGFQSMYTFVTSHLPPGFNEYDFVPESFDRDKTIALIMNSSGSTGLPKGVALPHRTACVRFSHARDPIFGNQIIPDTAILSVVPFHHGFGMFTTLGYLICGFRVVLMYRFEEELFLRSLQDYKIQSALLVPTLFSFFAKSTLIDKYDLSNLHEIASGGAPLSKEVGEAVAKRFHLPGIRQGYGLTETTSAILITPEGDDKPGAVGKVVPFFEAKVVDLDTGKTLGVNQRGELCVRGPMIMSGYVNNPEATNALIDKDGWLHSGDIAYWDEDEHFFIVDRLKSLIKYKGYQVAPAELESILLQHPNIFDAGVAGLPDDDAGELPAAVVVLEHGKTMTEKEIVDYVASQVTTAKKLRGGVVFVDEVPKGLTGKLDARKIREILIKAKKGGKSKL
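Purified P. pyralis luciferase, 10 nM final, with Km-level 10 uM D-luciferin and 10 uM ATP in 50 mM Tris acetate pH 7.5, 10 mM Mg acetate, 0.01% Tween-20, 0.05% BSA; 6-point qHTS titration about 60 µM downward; luminescence read.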
ELG1 genotox – inducers of genotoxicity in HEK293T ELG1-luciferase cells. actives 1.3% (n = 330,000). HEK293T ELG1-luciferase reporter, luminescence, 16 h. AID 504466. Potency, µM (series often up to 46 µM), for the others: at the top dose activity change, positive = activation, most hits filed as activators; note: % of control where 0% means no effect; nearly all actives have a fitted effect of over 60% in size
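Step 1: seed 2,000 HEK293T ELG1-luciferase cells per well. Step 2: add compound or DMSO, incubate 16 hr at 37 °C. Step 3: ONE-Glo, 30 min at room temperature, read luminescence.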
Rab9 promoter act – activates the Rab9 promoter; actives 2.8% (n = 320,000); AID 485297; Huh7 Rab9 promoter-luciferase reporter, luminescence, 24 h; Potency, µM (titrated, usually from 9.22 µM), for the others: at the top dose activation, negative = inhibition, most hits filed as activators; note: % of control where 0% means no effect; nearly all actives have a fitted effect of over 60% in size
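Rab9 promoter-driven luciferase in stably transfected Huh7 cells; 1500 cells/well rested 2 h, exposed to compound in DMSO for 24 h at 37 °C, 5% CO2. Luminescence read 10 min after adding luciferase reagent at ambient temperature.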
Starred values were filed as active, the others as inactive; ? = inconclusive; . = no result given; [ ] = another dose, or the depositor's remark. Calls come from the whole dose curve; as a rule, active = well fitted curve in the direction sought with a large enough effect; inconclusive = small, poorly fitted or top-dose-only effect, or another doubt; inactive = no such curve, though single readings can be large; an effect the other way counts as inactive or inconclusive. Potency is the fitted concentration of half-maximal effect.

SMILES	ELG1 repair inh	SMN2 splice enh	NPC1 prom act	FLuc modulator	ELG1 genotox	Rab9 promoter act
O=C(NCCSc1ccccn1)c1ccc(Cl)cc1	?	2.2µM*	0.63µM*	3.4µM*	?	0.63µM*
Cc1ccccc1C(=O)Nc1sc2c(c1C(=O)O)CCC2	-11%	5%	-1%	19µM*	-5%	-13%
O=C(CSc1ccc(Cl)cc1)N1CCOCC1	?	6%	2%	3%[2.3 µM]	10%	25%
Cn1c(O)c(N=NC(=O)c2cc(-c3cccs3)nc3ccccc23)c2ccccc21	15µM*	-27%	3%	2.7µM*	-9%	-2%
O=C(c1cc(-c2cccs2)on1)N1CCN(C(c2ccccc2)c2ccccc2)CC1	-4%	-14%	-32%	1%	-8%	-54%
Cc1nn(Cc2noc(C(=O)NC3CCC(C)CC3)n2)c(C)c1Br (stereo not given)	-3%	.	0%	0%	-4%	0%
CCC(=O)Nc1nnc(-c2ccc(OC)cc2)o1	?	15%	13%	24µM*	7%	1%
Cc1ccc(NC(=O)CSc2nn(-c3ccccc3)c(=S)s2)cc1S(=O)(=O)N(C)C	23µM*	-85%	-16%	-2%	2%	-22%
COc1cc(NC(=O)Cc2ccccc2)nc(OC)n1	0%	.	0%	-1%	5%	4%
COc1ccc(S(=O)(=O)NCCc2sc3nc(-c4ccc(C)cc4)nn3c2C)cc1C	.	.	.	-15%	.	.
Brc1c(CSc2nc3ccccc3s2)nc2ncccn12	?	7.1µM*	3.2µM*	12µM*	?	3.2µM*
CSCCC(NC(=O)COc1ccccc1)C(=O)N(C)CC(=O)Nc1c(C)cccc1C (stereo not given)	-8%	.	2%	0%	-6%	1%
O=C(Cn1nc(C(=O)O)c2ccccc2c1=O)c1c[nH]c2ccccc12	3%	.	-7%	15µM*	2%	-1%
c1ccc2c(Cn3nnc4ccccc43)cccc2c1	-2%	5%	1%	2%	2%	-5%
CC(C)c1ccc(NC(=O)CCc2ccccc2)cc1	?	.	26%	24µM*	?	?
COC(=O)c1c(-c2cccc3ccccc23)csc1NC(=O)Cc1ccc(OC)c(OC)c1	21µM*	-53%	-5%	0%	-18%	-3%
CCOC(=O)c1ccc(NC(=O)Oc2ccccc2)cc1	?	-5%	3%	?	8%	19%
C[C@H](NC(=O)C1CCN(S(=O)(=O)c2ccccc2)CC1)C(=O)NCc1ccccn1	3%	.	-2%	0%	0%	-4%
COc1ccc(C(=O)Nc2ccc3nc(N4CCN(C)CC4)cc(C)c3c2)c(OC)c1	2%	.	0%	17µM*	7%	0%
O=C(Nc1ccc(F)cc1)Nc1cccnc1Cl	?	.	23%	17µM*	4%	?
Cc1cc(C(=O)OCC(=O)c2ccccc2)c2ccccc2n1	4%	.	-6%	?	3%	-3%
COc1ccc(O[C@H]2C=C[C@@H](c3ccccc3)O[C@@H]2COC(=O)CCC(C)=NO[C@@H]2O[C@H](COC(C)=O)[C@@H](OC(C)=O)[C@H](OC(C)=O)[C@H]2OC(C)=O)cc1	?	-9%	-2%	-1%	0%	1%
Cc1ccc(CN(c2ccc(C(=O)Nc3ccc4c(c3)OCO4)cc2)S(C)(=O)=O)cc1	-13%	-1%	-3%	-16%	-3%	-1%
Cc1ccc2nc3c(cc2c1)c(NC(=O)c1ccccn1)nn3CC(C)C	23µM*	9%	2%	?	-9%	-2%
COc1ccc(C)cc1Nc1nc(-c2c[nH]c3ccccc23)cs1	10%	-10%	0%	?	2%	1%
